Drawing on PubChem BioAssay AID1508601 (ICCB-Longwood Screening Facility, Harvard Medical School, 2020), this text covers nuclei count, normalised and p53-positive nuclei, normalised for ten compounds.

The nature of assay [1]: p53 stabilisation in HPV-positive human cells, imaging, p53-positive nuclei imaging, 24 h, 48 h (AID 1508601). The conditions noted are these: 24/48 h.
For assay [2], the target named is Cellular tumor antigen p53 (Homo sapiens) (UniProt P04637). The description is as above. The conditions noted are these: 24/48 h, stronger effect = higher value.
Where [3] appears, read: measured here: cell number at 24 h, Library stock concentration: 3.33 mM.
Where [4] appears, read: measured here: cell number at 48 h, Library stock concentration: 3.33 mM.
Setting [5] is: Library stock concentration: 3.33 mM.
[6] abbreviates: measured here: p53 positive nuclei at 24 h, Library stock concentration: 3.33 mM.
Setting [7] is: measured here: cell number at 24 h, Library stock concentration: 80 uM.
Setting [8] is: measured here: cell number at 24 h, Library stock concentration: 400 uM.
Where [9] appears, read: measured here: cell number at 24 h, Library stock concentration: 2 mM.
Where [10] appears, read: measured here: cell number at 24 h, Library stock concentration: 10 mM.
Where [11] appears, read: measured here: cell number at 48 h, Library stock concentration: 80 uM.
Setting [12] is: measured here: cell number at 48 h, Library stock concentration: 400 uM.
The mark [13] stands for this setting: measured here: cell number at 48 h, Library stock concentration: 2 mM.
[14] abbreviates: measured here: cell number at 48 h, Library stock concentration: 10 mM.
Where [15] appears, read: Library stock concentration: 80 uM.
Where [16] appears, read: Library stock concentration: 400 uM.
[17] abbreviates: Library stock concentration: 2 mM.
Setting [18] is: Library stock concentration: 10 mM.
The mark [19] stands for this setting: measured here: p53 positive nuclei at 24 h, Library stock concentration: 80 uM.
Where [20] appears, read: measured here: p53 positive nuclei at 24 h, Library stock concentration: 400 uM.
Setting [21] is: measured here: p53 positive nuclei at 24 h, Library stock concentration: 2 mM.
Where [22] appears, read: measured here: p53 positive nuclei at 24 h, Library stock concentration: 10 mM.
The mark [23] stands for this setting: measured here: cell number at 24 h, concentration not given here.
[24] abbreviates: measured here: cell number at 48 h, concentration not given here.
Setting [25] is: measured here: p53 positive nuclei at 24 h, concentration not given here.

About 85 (1%) of roughly 5,700 compounds were called active. No stated cut-off is given here; in the data, active means p53-positive nuclei above about 36% (passing the limit was not always enough); inactive means the rest. Only a selection was taken, and actives are over-represented in it overall.

Chain of Cellular tumor antigen p53 (Homo sapiens) (P04637 whole entry, looked up): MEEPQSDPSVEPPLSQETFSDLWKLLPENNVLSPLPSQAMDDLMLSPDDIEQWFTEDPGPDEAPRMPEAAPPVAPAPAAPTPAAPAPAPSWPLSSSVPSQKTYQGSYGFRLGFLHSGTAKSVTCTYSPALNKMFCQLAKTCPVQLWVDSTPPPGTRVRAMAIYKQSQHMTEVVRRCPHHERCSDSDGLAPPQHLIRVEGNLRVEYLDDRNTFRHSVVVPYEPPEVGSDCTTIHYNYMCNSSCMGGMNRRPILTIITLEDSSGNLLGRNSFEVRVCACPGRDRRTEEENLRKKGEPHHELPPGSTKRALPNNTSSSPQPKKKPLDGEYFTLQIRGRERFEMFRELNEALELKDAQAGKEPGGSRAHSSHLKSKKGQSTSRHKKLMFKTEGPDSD

Consider `Cc1cn(C2OC(CO)C(O)C2F)c(=O)[nH]c1=O` (centres undefined), for which the nuclei count, normalised in assay [1] (setting [3]) came out at 108%; in assay [1] (setting [4]), 103%. The p53-positive nuclei, normalised was -0.314% (inactive) in assay [2] (setting [5]) and -0.356% in assay [2] (setting [6]).
Take `COC(=O)N1C(=O)[C@](c2ccccc2)(C2CCCC2)N1C(=O)OC`: the nuclei count, normalised in assay [1] (setting [7]) was 90.3%; in assay [1] (setting [8]), 87.6%; in assay [1] (setting [9]), 93.9%; in assay [1] (setting [10]) it was 90.1%; in assay [1] (setting [11]), 91.7%; in assay [1] (setting [12]) it was 93.5%. Moreover, the nuclei count, normalised stood at 99.5% in assay [1] (setting [13]) and 96.9% in assay [1] (setting [14]). Also, the p53-positive nuclei, normalised in assay [2] (setting [15]) was -0.0853% (inactive); in assay [2] (setting [16]) it was -0.162% (inactive); in assay [2] (setting [17]), 0.00515% (inactive); in assay [2] (setting [18]), 0.0597% (inactive); in assay [2] (setting [19]), -0.136%; in assay [2] (setting [20]), -0.136%. Moreover, the figures for the p53-positive nuclei, normalised in assay [2] (setting [21]) and in assay [2] (setting [22]) were 0.165% and 0.0248%, respectively.
Consider `Cc1cc(C)c(C=C2C(=O)Nc3ccccc32)[nH]1`, for which the values for the nuclei count, normalised in assay [1] (setting [3]) and in assay [1] (setting [4]) were 116% and 119%, respectively. Besides, the results for the p53-positive nuclei, normalised in assay [2] (setting [5]) and in assay [2] (setting [6]) were -0.0521% (inactive) and -0.278%, respectively.
As for `Cc1cc(C)c(/C=C2\C(=O)Nc3ccccc32)[nH]1`, the nuclei count, normalised was 96.2% in assay [1] (setting [23]) and 102% in assay [1] (setting [24]). The p53-positive nuclei, normalised in assay [2] (concentration not given here) was 0.0559% (inactive); in assay [2] (setting [25]), 0.0506%.
Regarding `COc1cc(=C2C=c3ccccc3=N2)[nH]c1=Cc1[nH]c(C)cc1C`, the nuclei count, normalised came to 104% in assay [1] (setting [7]); 82.2% in assay [1] (setting [8]); 74.9% in assay [1] (setting [9]); 71.2% in assay [1] (setting [3]); 65.9% in assay [1] (setting [10]); 101% in assay [1] (setting [11]). Also, the nuclei count, normalised in assay [1] (setting [12]) is 75.4%; in assay [1] (setting [13]), 60.3%; in assay [1] (setting [4]) it was 61.8%; in assay [1] (setting [14]), 52.6%. The p53-positive nuclei, normalised in assay [2] (setting [15]) is 0.397% (inactive); in assay [2] (setting [16]), 74% (active); in assay [2] (setting [17]), 142% (active); in assay [2] (setting [5]), 137% (active); in assay [2] (setting [18]), 105% (active); in assay [2] (setting [19]), 0.165%. In addition, the p53-positive nuclei, normalised in assay [2] (setting [20]) turned out to be 72.4%; in assay [2] (setting [21]) it was 167%; in assay [2] (setting [6]), 159%; in assay [2] (setting [22]), 137%.
As to `Nc1ccn(C2C=C(CO)C(O)C2O)c(=O)n1` (centres undefined), the nuclei count, normalised in assay [1] (measured here: cell number at 24 h, Library stock concentration: 500 nM) came to 108%; in assay [1] (measured here: cell number at 24 h, Library stock concentration: 1.5 uM) it was 117%; in assay [1] (measured here: cell number at 24 h, Library stock concentration: 4.6 uM), 110%; in assay [1] (measured here: cell number at 24 h, Library stock concentration: 13.7 uM), 119%; in assay [1] (measured here: cell number at 24 h, Library stock concentration: 41 uM), 115%; in assay [1] (measured here: cell number at 24 h, Library stock concentration: 123 uM), 83.8%. The nuclei count, normalised amounted to 70% in assay [1] (measured here: cell number at 24 h, Library stock concentration: 370 uM); 73.4% in assay [1] (measured here: cell number at 24 h, Library stock concentration: 1.111 mM); 65.6% in assay [1] (measured here: cell number at 24 h, Library stock concentration: 3.333 mM); 65.3% in assay [1] (setting [10]); 109% in assay [1] (measured here: cell number at 48 h, Library stock concentration: 500 nM); 111% in assay [1] (measured here: cell number at 48 h, Library stock concentration: 1.5 uM). The nuclei count, normalised in assay [1] (measured here: cell number at 48 h, Library stock concentration: 4.6 uM) came to 111%; in assay [1] (measured here: cell number at 48 h, Library stock concentration: 13.7 uM), 117%; in assay [1] (measured here: cell number at 48 h, Library stock concentration: 41 uM), 105%; in assay [1] (measured here: cell number at 48 h, Library stock concentration: 123 uM), 67.3%; in assay [1] (measured here: cell number at 48 h, Library stock concentration: 370 uM), 54.3%; in assay [1] (measured here: cell number at 48 h, Library stock concentration: 1.111 mM), 57.7%. Also, the nuclei count, normalised worked out at 52.7% in assay [1] (measured here: cell number at 48 h, Library stock concentration: 3.333 mM) and 52% in assay [1] (setting [14]). Besides, the p53-positive nuclei, normalised in assay [2] (Library stock concentration: 500 nM) was -0.14% (inactive); in assay [2] (Library stock concentration: 1.5 uM), -0.145% (inactive); in assay [2] (Library stock concentration: 4.6 uM) it was 0.0813% (inactive); in assay [2] (Library stock concentration: 13.7 uM), -0.00208% (inactive); in assay [2] (Library stock concentration: 41 uM), -0.138% (inactive); in assay [2] (Library stock concentration: 123 uM), 0.289% (inactive). For the same compound, the p53-positive nuclei, normalised in assay [2] (Library stock concentration: 370 uM) was -0.0266% (inactive); in assay [2] (Library stock concentration: 1.111 mM), 0.668% (inactive); in assay [2] (Library stock concentration: 3.333 mM) it was 0.138% (inactive); in assay [2] (setting [18]) it was 0.496% (inactive); in assay [2] (measured here: p53 positive nuclei at 24 h, Library stock concentration: 500 nM), 0.0935%; in assay [2] (measured here: p53 positive nuclei at 24 h, Library stock concentration: 1.5 uM), -0.093%. Besides, the p53-positive nuclei, normalised in assay [2] (measured here: p53 positive nuclei at 24 h, Library stock concentration: 4.6 uM) was -0.13%; in assay [2] (measured here: p53 positive nuclei at 24 h, Library stock concentration: 13.7 uM) it was 0.115%; in assay [2] (measured here: p53 positive nuclei at 24 h, Library stock concentration: 41 uM) it was -0.0784%; in assay [2] (measured here: p53 positive nuclei at 24 h, Library stock concentration: 123 uM), 0.089%; in assay [2] (measured here: p53 positive nuclei at 24 h, Library stock concentration: 370 uM) it was 0.146%; in assay [2] (measured here: p53 positive nuclei at 24 h, Library stock concentration: 1.111 mM), 0.68%. The p53-positive nuclei, normalised in assay [2] (measured here: p53 positive nuclei at 24 h, Library stock concentration: 3.333 mM) amounted to 0.184%; in assay [2] (setting [22]), 0.519%.
`CCCCC/C=C\C/C=C\C/C=C\CCCCCCC(=O)OC`: the nuclei count, normalised came out at 114% in assay [1] (setting [23]) and 108% in assay [1] (setting [24]). Moreover, the values for the p53-positive nuclei, normalised in assay [2] (concentration not given here) and in assay [2] (setting [25]) were 0.0353% (inactive) and 0.00725%, respectively.
As for `CCC(C)C(NC(=O)C(CCC(=O)O)NC(=O)C(CC(C)C)NC(=O)C1CN=C(C(N)C(C)C)S1)C(=O)NC1CCCCNC(=O)C(CC(N)=O)NC(=O)C(CC(=O)O)NC(=O)C(Cc2cnc[nH]2)NC(=O)C(Cc2ccccc2)NC(=O)C(C(C)CC)NC(=O)C(CCCN)NC1=O` (centres undefined), the nuclei count, normalised turned out to be 97.5% in assay [1] (setting [3]) and 99% in assay [1] (setting [4]). Further, the p53-positive nuclei, normalised in assay [2] (setting [5]) was -0.136% (inactive); in assay [2] (setting [6]), -0.227%.
For the compound `C[C@]12CC[C@H]3c4ccc(O)cc4CC[C@H]3[C@@H]1CCC2=O`, the nuclei count, normalised in assay [1] (setting [3]) stood at 111%; in assay [1] (setting [4]) it was 121%. In addition, the p53-positive nuclei, normalised in assay [2] (setting [5]) was -0.0334% (inactive); in assay [2] (setting [6]), -0.211%.
For `COC(=O)[C@]12CCC(C)(C)C[C@@H]1[C@@H]1C(=O)C=C3[C@]4(C)C=C(C#N)C(=O)C(C)(C)[C@@H]4CC[C@@]3(C)[C@]1(C)CC2` the same measures were 36.3%, 29.9%, 79.7% (active) and 88.9%.
